Test [1] in a line: Nuclear factor erythroid 2-related factor 2/antioxidant responsive element (Nrf2/ARE) small molecule agonists: qHTS cell viability counter screen in human keratinocytes (AID 1919968; active = well fitted curve in the direction sought with a large enough effect in the repeat runs; an effect the other way counts as inactive or inconclusive; also: nearly all actives have a fitted effect of over 55% in size; also: potency is read from the fitted curve at half-maximal effect). In a few lines: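 CellTiter-Fluor fluorescence, read 1 h after reagent, gave viability in the same wells as the ARE-luciferase assay. KeratinoSens cells (1,500/well) had 23 h compound exposure at 37 C/5% CO2 following 5 h plating.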

Test [2] can be described thus: Nuclear factor erythroid 2-related factor 2/antioxidant responsive element (Nrf2/ARE) small molecule agonists: luciferase reporter gene qHTS assay in human keratinocytes (AID 1919969). Also: nearly all actives have a fitted effect of over 35% in size. Also: potency is read from the fitted curve at half-maximal effect. For orientation: In a reporter assay the amount or activity of a reporter protein is the signal.
Test [3] can be described thus: G protein-coupled receptor (GPCR) small molecule agonists, calcium flux assay: HEK293 wild type cell line counter screen (AID 1920065). Also: potency is read from the fitted curve at half-maximal effect. The method in brief: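 Calcium flux counter screen: compound added in agonist mode at 15 concentrations in triplicate to dye-loaded parental HEK293 cells. Fluorescence (480/540) read kinetically for 3 min; ATP served as positive control.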
Background: A change in cytosolic calcium serves as a functional read-out for many receptors and channels.

A short description of test [4]: p53 small molecule agonists, cell-based qHTS assay with human liver microsomes (AID 1963577).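 Also: p53 response element beta-lactamase reporter cells with liver microsomes plus NADPH.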 The method in brief: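 Reporter activation was measured by LiveBLAzer fluorescence intensity in p53RE-bla cells, which had been exposed to compounds for 16 h at 37 C alongside 0.5 mg/mL human liver microsomes and 0.5 mg/mL NADPH (final concentrations).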
(In general: Quantitative high-throughput screening tests each substance at several concentrations.)

The nature of test [5]: p53 small molecule agonists, cell-based qHTS assay with rat liver microsomes (AID 1963578). In a few lines:
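Compound in DMSO added to p53RE-bla cells 5 h post-plating; rat microsomes/NADPH 0.5 mg/mL final; 16 h, 37 C; LiveBLAzer 2 h RT.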

Test [6] is described as follows: p53 small molecule agonists, cell-based qHTS assay with human liver microsomes: qHTS cell viability counter screen (AID 1963579). Also: nearly all actives have a fitted effect of over 45% in size. Also: potency is read from the fitted curve at half-maximal effect. In a few lines:
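HLM-supplemented (0.5 mg/mL final) and NADPH-supplemented (0.5 mg/mL final) p53RE-bla cultures, 4,000 cells per well, were dosed with compounds in DMSO for 16 h at 37 C; luminescent ATP detection (CellTiter-Glo, 30 min, room temperature) quantified surviving cells.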

The nature of test [7]: p53 small molecule agonists, cell-based qHTS assay (AID 1963582; active = well fitted activation curve with a large enough effect in the signal ratio in the repeat runs, not every such curve was filed as active; the % refers to the signal ratio). The method in brief:
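Read-out is beta-lactamase FRET fluorescence after 2 h at room temperature with LiveBLAzer B/G substrate. p53 response element-bla cells were treated 16 h at 37 C with compounds in DMSO, added 5 h after seeding.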

Test [8] has as its target 5-hydroxytryptamine receptor 2A (Homo sapiens) (UniProt P28223). The experiment in a line: 5-hydroxytryptamine receptor 2A (HTR2A) small molecule antagonists, cell-based qHTS assay (AID 1963586). Also: nearly all actives have a fitted effect of over 45% in size. The method in brief: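 CHO cells stably expressing human HTR2A were plated for 18 h at 37 C, then loaded with calcium dye for 1 h. Compounds were preincubated 5 min at room temperature before DOI (4 nM solution) was added. Kinetic fluorescence was read for 3 min.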

Test [9] shares this target. In words: 5-hydroxytryptamine receptor 2A (HTR2A) small molecule agonists, cell-based qHTS assay (AID 1963587). Also: nearly all actives have a fitted effect of over 30% in size. Also: potency is read from the fitted curve at half-maximal effect. In a few lines: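 CHO cells stably expressing human HTR2A, plated 18 h, loaded with calcium dye 1 h at 37 C. Agonist mode: compounds added and intracellular calcium fluorescence recorded kinetically for 2 min at 1 sec intervals.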
For test [10], the target named is Muscarinic acetylcholine receptor M1 (Homo sapiens) (UniProt P11229). The experiment in a line: Cholinergic receptor muscarinic 1 (CHRM1) small molecule agonists, cell-based qHTS assay (AID 1963589). Also: nearly all actives have a fitted effect of over 35% in size. Also: potency is read from the fitted curve at half-maximal effect. The method in brief:
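Agonist-mode calcium-flux screen: compounds at 15 concentrations, three independent runs, were pin-transferred onto dye-loaded human CHRM1-CHO cells. Fluorescence was then recorded kinetically every second over minutes.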

A short description of test [11]: p53 small molecule agonists, cell-based qHTS assay with rat liver microsomes: qHTS cell viability counter screen (AID 1963580). Also: nearly all actives have a fitted effect of over 45% in size. In a few lines: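 Cytotoxicity counter screen: intracellular ATP measured by CellTiter-Glo luminescence in the same wells as the beta-lactamase reporter read, on HCT-116 p53RE-bla cells exposed 16 h at 37 C to compounds with rat liver microsomes and NADPH, each 0.5 mg/mL final.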

Test [12] is described as follows: p53 small molecule agonists, cell-based qHTS assay: qHTS cell viability counter screen (AID 1963581). Also: nearly all actives have a fitted effect of over 45% in size. Also: potency is read from the fitted curve at half-maximal effect. The method in brief:
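Counter screen read by CellTiter-Glo luminescence (ATP content, 30 min at room temperature), run in the same wells as the beta-lactamase reporter read. HCT-116 p53RE-bla cells saw compounds for 16 h at 37 C.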

Test [13] is described as follows: cAMP Responsive Elements (CRE) small molecule agonists, cell-based qHTS assay (AID 1963590). In a few lines: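 Agonist mode: compound added to CRE-bla HEK 293T cells (2,000/well, 18 h after plating) for 3 h at 37 C/5% CO2. Reporter activity detected via FRET beta-lactamase substrate, 2 h room-temperature loading.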
The nature of test [14]: cAMP Responsive Elements (CRE) small molecule antagonists, cell-based qHTS assay (AID 1963591; active = well fitted inhibition curve with a large enough effect in the signal ratio in the repeat runs, not every such curve was filed as active; the % refers to the signal ratio). The method in brief:
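Antagonist mode: compounds are added alongside the adenylyl cyclase activator NKH477 (0.25 uM final) to CRE-bla HEK293T cells for 3 h. LiveBLAzer FRET substrate, 2 h at room temperature, reports bla expression.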

Test [15] addresses Beta-2 adrenergic receptor (Homo sapiens) (UniProt P07550). In words: Adrenergic beta2 receptor (ADRB2) small molecule antagonists, cell-based qHTS assay (AID 1963592). Also: series mostly up to about 92 µM; nearly all actives have a fitted effect of over 50% in size. The method in brief:
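Assay format: CHO-ADRB2 cells, 18-20hr seeding at 37C/5% CO2, then compound plus 1nM isoproterenol agonist mix for 0.5hr RT. Homogeneous time-resolved fluorescence cAMP detection after 1hr, expressed as 665/615 nm ratio.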

Test [16] has the same target. The experiment in a line: Adrenergic beta2 receptor (ADRB2) small molecule agonists, cell-based qHTS assay (AID 1963593).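 Also: CHO cells stably overexpressing human ADRB2.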 The method in brief:
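CHO cells stably over-expressing ADRB2 were plated overnight at 37C, then dosed with compounds plus a stimulation mix containing 100uM IBMX and 25uM Ro-20-1724 for 0.5hr at room temperature. cAMP was measured by HTRF competition, 1hr.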

For test [17], the target named is D(2) dopamine receptor (Homo sapiens) (UniProt P14416). The experiment in a line: Dopamine D2 receptor (DRD2) small molecule agonists, cell-based qHTS assay (AID 1963594). Also: nearly all actives have a fitted effect of over 35% in size. In a few lines: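 HEK293 cells stably expressing human DRD2, pre-treated with PDE inhibitor Ro20-1724 (0.1 mM final) and compound 10 min at room temperature, then stimulated with NKH477 (200nM […]) for 30 min. cAMP read by HTRF (665/620 nm).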

The target is the same in test [18]. In words: Dopamine D2 receptor (DRD2) small molecule antagonists, cell-based qHTS assay (AID 1963595; active = well fitted inhibition curve with a large enough effect in the signal ratio in the repeat runs, with a control signal flat; the % refers to the signal ratio; also: potency is read from the fitted curve at half-maximal effect). The method in brief: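 Antagonist mode in DRD2-HEK293 cells: after compound addition with 0.1 mM Ro20-1724, cells received quinpirole (12 nM) and NKH477 (200 nM) for 30 min at room temperature; HTRF cAMP read after 1 h detection.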
Test [19] addresses Muscarinic acetylcholine receptor M1 (Homo sapiens) (UniProt P11229). The experiment in a line: Cholinergic receptor muscarinic 1 (CHRM1) small molecule antagonists, cell-based qHTS assay (AID 1963588). Also: nearly all actives have a fitted effect of over 40% in size. The method in brief: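 Compounds were tested at 15 concentrations in three independent runs. Dye-loaded CHRM1-CHO cells were exposed 5 min at room temperature before stimulation by acetylcholine added at 50nM. Intracellular calcium was read kinetically on FDSS for 3 min.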

Test [20] has as its target KiSS-1 receptor (Homo sapiens) (UniProt Q969F8). The experiment in a line: Human kisspeptin (KISS1R) small molecule agonists, calcium flux assay in KISS1R-HEK293 cells (AID 1920064; active = well fitted curve in the direction sought with a large enough effect in the repeat runs; an effect the other way counts as inactive or inconclusive). In a few lines: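 Agonist mode: intracellular calcium rise tracked at 1 s intervals over 3 min (480/540 nm) immediately after compound addition to dye-loaded KISS1R-HEK293 stable cells. Each compound tested at 15 concentrations in triplicate.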

A number with no mark means an inactive call. Inconclusive results are not listed. The source made the active and inactive calls. Unless noted, calls follow the shape of the full dose curve.

Beta-2 adrenergic receptor (Homo sapiens), sequence (P07550 whole entry, looked up): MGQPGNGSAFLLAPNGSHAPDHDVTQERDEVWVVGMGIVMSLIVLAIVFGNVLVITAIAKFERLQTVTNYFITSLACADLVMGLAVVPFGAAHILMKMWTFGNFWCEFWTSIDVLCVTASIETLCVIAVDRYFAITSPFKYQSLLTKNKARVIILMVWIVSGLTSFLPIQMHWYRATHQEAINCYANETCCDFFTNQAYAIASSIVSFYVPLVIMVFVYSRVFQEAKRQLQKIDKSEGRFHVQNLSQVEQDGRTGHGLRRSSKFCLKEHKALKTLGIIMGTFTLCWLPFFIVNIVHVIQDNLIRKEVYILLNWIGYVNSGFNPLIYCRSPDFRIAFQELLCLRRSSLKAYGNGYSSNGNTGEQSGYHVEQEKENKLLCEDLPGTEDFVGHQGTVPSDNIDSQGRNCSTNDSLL
5-hydroxytryptamine receptor 2A (Homo sapiens), sequence (P28223 whole entry, looked up): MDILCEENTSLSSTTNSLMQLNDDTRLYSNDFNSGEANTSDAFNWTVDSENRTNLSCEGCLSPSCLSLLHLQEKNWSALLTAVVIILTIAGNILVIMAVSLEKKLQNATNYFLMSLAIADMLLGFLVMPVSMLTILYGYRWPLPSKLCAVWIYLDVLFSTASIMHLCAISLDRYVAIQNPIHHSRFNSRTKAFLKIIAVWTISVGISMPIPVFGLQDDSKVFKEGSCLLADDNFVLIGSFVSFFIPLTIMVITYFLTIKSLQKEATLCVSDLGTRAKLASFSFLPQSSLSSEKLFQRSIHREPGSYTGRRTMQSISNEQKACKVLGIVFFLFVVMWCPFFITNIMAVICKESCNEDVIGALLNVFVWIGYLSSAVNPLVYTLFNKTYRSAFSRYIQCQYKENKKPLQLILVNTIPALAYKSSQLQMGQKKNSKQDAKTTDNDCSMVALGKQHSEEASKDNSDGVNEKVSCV
Muscarinic acetylcholine receptor M1 (Homo sapiens), sequence (P11229 whole entry, looked up): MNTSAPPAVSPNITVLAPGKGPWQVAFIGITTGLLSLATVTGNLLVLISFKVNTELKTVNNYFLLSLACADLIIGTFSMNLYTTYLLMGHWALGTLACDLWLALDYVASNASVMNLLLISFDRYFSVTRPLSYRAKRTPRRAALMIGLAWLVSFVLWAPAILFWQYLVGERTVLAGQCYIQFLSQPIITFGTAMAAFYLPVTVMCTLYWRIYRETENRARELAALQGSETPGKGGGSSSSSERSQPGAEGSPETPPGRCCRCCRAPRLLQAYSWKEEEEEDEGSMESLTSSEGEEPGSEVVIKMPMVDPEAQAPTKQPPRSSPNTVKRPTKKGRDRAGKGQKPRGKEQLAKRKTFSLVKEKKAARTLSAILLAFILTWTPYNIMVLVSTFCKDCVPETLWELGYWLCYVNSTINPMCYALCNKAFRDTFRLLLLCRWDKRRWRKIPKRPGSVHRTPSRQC
D(2) dopamine receptor (Homo sapiens), sequence (P14416 whole entry, looked up): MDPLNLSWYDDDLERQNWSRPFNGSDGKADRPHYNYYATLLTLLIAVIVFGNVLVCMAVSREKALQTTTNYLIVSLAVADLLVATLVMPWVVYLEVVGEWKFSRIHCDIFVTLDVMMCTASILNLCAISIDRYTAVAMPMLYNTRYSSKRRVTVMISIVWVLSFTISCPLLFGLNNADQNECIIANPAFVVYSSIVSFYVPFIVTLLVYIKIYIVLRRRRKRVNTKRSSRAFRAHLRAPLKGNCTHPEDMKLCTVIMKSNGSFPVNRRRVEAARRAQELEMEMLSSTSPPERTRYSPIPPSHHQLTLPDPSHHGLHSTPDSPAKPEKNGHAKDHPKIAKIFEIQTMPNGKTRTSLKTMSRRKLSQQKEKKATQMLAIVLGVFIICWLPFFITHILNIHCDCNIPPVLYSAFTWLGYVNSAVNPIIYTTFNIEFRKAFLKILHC
KiSS-1 receptor (Homo sapiens), sequence (Q969F8 whole entry, looked up): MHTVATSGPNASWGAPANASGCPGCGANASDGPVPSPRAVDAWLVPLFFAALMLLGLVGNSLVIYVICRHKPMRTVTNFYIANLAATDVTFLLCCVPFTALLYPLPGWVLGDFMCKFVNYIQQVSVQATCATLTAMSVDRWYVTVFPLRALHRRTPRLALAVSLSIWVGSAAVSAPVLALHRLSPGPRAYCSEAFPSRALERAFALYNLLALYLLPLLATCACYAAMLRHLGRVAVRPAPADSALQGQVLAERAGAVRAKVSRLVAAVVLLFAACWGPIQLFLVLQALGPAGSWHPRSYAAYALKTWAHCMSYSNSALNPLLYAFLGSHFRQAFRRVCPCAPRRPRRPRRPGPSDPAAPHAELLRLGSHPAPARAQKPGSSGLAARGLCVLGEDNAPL

Regarding `Cc1ccc(N(SC(F)(Cl)Cl)S(=O)(=O)N(C)C)cc1`, the Potency was 27.3 µM (active) in test [1]; 7.7 µM (active) in test [2]; 38.9 µM (active) in test [3]; 16.2 µM (active) in test [6]; 49 µM (active) in test [9]; 49 µM (active) in test [10]. For the same compound, the Potency result in test [4], in test [5], in test [7] and in test [8] was “inactive” throughout.

Turning to `C=CCC1([C@H](C)CCC)C(=O)NC(=O)NC1=O`, the Potency entry in test [1], in [2], in test [3], in [4], in [5] and in [6] was “inactive” throughout. For the same compound, the Potency result in [11], in test [12], in test [7], in test [13], in [14] and in test [15] was “inactive” throughout. For the same compound, the Potency entry in test [16], in test [17] and in test [18] was “inactive” throughout.

For `COc1cc(CC#N)cc(OC)c1OC`, the Potency entry in [1], in test [2], in [3], in [4], in test [5] and in test [6] was “inactive” throughout. The Potency entry in test [11], in [12], in test [7], in test [9], in [19] and in test [10] was “inactive” throughout. Also, the Potency entry in test [13], in test [14], in test [15], in [17] and in [18] was “inactive” in each case.

Regarding `Nc1c(Cl)c(F)nc(OCC(=O)O)c1Cl`, the Potency entry in test [1], in test [2], in test [3], in [4], in test [5] and in test [11] was “inactive” each time. Moreover, the Potency entry in test [12], in test [7], in test [8], in test [19], in [14] and in test [16] was “inactive” throughout. Moreover, the Potency result in test [17] and in test [18] was “inactive” throughout.

Turning to `N#C/C(N)=C(/N)C#N`, the Potency entry in [1], in test [2], in [3], in [5], in test [6] and in test [11] was “inactive” throughout. Besides, the Potency result in [12], in [7], in test [8], in test [9], in [19] and in test [10] was “inactive” in each case. Further, the Potency result in test [13], in [14], in test [15], in [16], in [17] and in test [18] was “inactive” throughout.

On to `N#Cc1c2ccccc2cc2ccccc12`, for which the Potency entry in test [1], in test [2], in test [20], in test [11], in test [12] and in test [8] was “inactive” in each case. Moreover, the Potency entry in test [9], in [19], in test [10], in test [15] and in test [17] was “inactive” each time.

In the case of `CCCCCCCCCCCCCC[P+](CCCCCC)(CCCCCC)CCCCCC` (tested in a mixture with another compound), the Potency is 6.86 µM (active) in test [1], 14.5 µM (active) in test [12] and 54.5 µM (active) in test [18]. For the same compound, the Potency result in test [2], in test [3], in test [5], in test [8], in test [9] and in test [10] was “inactive” throughout. Moreover, the Potency result in [15] and in test [17] was “inactive” each time.

As to `C[C@]12Cc3nonc3C[C@@H]1CC[C@@H]1[C@@H]2CC[C@@]2(C)[C@H]1CC[C@]2(C)O`, the Potency entry in test [1], in [2], in test [3], in [4], in test [5] and in test [6] was “inactive” throughout. Moreover, the Potency result in [11], in test [12], in test [7], in [8], in [19] and in [10] was “inactive” each time. For the same compound, the Potency entry in test [17] and in test [18] was “inactive” in each case.

On to `CN(C)CCc1c[nH]c2ccc(O)cc12`, for which the Potency entry in [1], in test [3], in test [4], in test [5], in [6] and in [12] was “inactive” throughout. The Potency result in [7], in [8], in test [19], in [10], in [13] and in test [14] was “inactive” in each case. The Potency in test [2] was 67 µM (active).

Values taken from PubChem BioAssay (Tox21).
